# In article PMC4336329 (PLoS ONE, 2015):
# The campaign covered roughly 310,000 compounds. About 14,000 (4.5%) showed an effect of 50% or more. Effects have a minus sign here. The list comes from a sample in which strong results are over-represented; it also holds similar structures and randomly drawn compounds.
# Target: human ether-à-go-go-related gene (hERG) potassium channel (human, UniProt Q12809)
# Assay: primary screen, population patch clamp on CHO cells stably expressing hERG; higher = less effect of the substance
# 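Also: peak tail current of the secondary pulse compared with the same well before compound.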
# Sequence of human ether-à-go-go-related gene (hERG) potassium channel (Q12809 whole entry, looked up): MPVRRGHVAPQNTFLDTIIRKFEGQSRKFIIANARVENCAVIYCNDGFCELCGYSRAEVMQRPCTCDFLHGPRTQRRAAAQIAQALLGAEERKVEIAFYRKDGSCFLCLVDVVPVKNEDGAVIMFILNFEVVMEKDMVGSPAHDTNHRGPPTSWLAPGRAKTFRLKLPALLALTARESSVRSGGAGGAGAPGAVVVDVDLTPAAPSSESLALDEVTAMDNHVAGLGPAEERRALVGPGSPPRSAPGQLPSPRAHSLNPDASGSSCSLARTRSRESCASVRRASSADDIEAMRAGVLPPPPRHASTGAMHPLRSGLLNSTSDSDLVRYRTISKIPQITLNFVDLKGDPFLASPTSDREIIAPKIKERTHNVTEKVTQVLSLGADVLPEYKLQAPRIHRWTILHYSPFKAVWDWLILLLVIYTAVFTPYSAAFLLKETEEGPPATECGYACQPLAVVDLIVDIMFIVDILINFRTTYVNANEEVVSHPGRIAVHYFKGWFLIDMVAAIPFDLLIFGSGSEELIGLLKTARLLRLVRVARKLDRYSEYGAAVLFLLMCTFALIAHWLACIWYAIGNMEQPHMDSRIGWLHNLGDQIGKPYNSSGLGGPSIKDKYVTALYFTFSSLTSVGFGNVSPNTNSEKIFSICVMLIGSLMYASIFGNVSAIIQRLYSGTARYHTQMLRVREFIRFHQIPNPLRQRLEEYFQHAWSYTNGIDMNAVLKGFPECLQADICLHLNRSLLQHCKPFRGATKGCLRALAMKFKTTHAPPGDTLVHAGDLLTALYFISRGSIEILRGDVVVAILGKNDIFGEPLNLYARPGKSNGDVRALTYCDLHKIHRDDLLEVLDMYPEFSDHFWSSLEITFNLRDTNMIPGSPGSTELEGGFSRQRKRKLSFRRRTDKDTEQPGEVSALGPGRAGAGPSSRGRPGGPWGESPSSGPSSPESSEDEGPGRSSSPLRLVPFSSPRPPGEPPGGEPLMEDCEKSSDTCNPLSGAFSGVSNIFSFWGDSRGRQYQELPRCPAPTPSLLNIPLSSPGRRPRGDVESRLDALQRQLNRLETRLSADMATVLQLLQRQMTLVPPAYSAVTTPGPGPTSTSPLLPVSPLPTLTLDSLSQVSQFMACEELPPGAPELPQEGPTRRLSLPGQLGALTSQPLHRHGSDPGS
row,Compound,"hERG current change (%, negative = inhibition) at 10uM"
1,O=C1CC(N(Cc2cccs2)C(=O)Nc2ccccc2)C(=O)N1c1ccc(Cl)cc1 (stereo not shown),-22.6%
2,O=C(COC(=O)C1CC1)Nc1nc(-c2ccc(F)c(F)c2)cs1,4.93%
3,CC(OC(=O)c1cc2sccc2n1C)C(=O)NCC1CCCO1 (stereo not shown),0.798%
4,COc1ccc(Cn2cc([N+](=O)[O-])nc2C)cc1[N+](=O)[O-],-2.26%
5,O=C(N/C(=C/c1cccc([N+](=O)[O-])c1)C(=O)N1CCCCC1)c1cccs1,-7.23%
6,COc1ccc(-n2c(-c3ccc(Br)cc3)nc(=S)c3c2CCCC3)cc1,-1.32%
7,CCN1C(Nc2ccccc2)=NC[C@@H]1CC(C)C,3.75%
8,O=C(/C=C/c1ccccc1[N+](=O)[O-])Nc1ccccc1,10.1%
9,CC(C)CCNC(=O)c1nn(Cc2ccccc2)c(=O)c2ccccc12,5.59%
10,O=C(c1ccc(S(=O)(=O)N2CCCC2)cc1)N1CCN(Cc2ccc3c(c2)OCO3)CC1,-28%
11,CC(C)(C)c1nn(-c2ccccc2)c2[nH]c(=O)c(CNCc3ccc4c(c3)OCO4)cc12,-17.9%
12,O=C(Nc1ccccc1)Nc1nc(-c2ccc(F)c(F)c2)cs1,16.3%
13,Cl.O=C(NC1CCN(Cc2ccccc2)CC1)c1cccc(OC(F)F)c1,-74.1%
14,CCN(CC)S(=O)(=O)c1ccc(N2CCN(C)CC2)c(NC(=O)c2cc(=O)c3ccccc3o2)c1,-18.4%
15,CC(=O)Nc1nnc(CCS(=O)(=O)c2ccc(C)c(C)c2)s1,8.73%
16,Br.c1ccc(-c2cc3n(c2)CCc2ccccc2-3)cc1,4.17%
17,CCc1c(C)nc2ncnn2c1Nc1ccc(C#N)c(Cl)c1,-50.6%
18,Cl.O=C1c2cccc3c2[C@H](CCC3)CN1[C@@H]1CN2CCC1CC2,-46.2%
19,COc1ccc(OCc2cc(C(=O)NCC(C)(C)N3CCOCC3)no2)c(Cl)c1,-31.8%
20,CN(CC(=O)NCCC1=CCCCC1)S(=O)(=O)c1ccc2c(c1)c(=O)n(C)c(=O)n2C,-64.9%
21,Cc1ccccc1CCN1CCCC(CN(C)CC(C)(C)C)C1 (stereo not shown),8.88%
22,CCOC(=O)c1ccc(NC(=S)N(CCN2CCCCCC2)Cc2ccco2)cc1,-78.3%
23,COc1ccc(CCNC(=O)C(=O)c2c(C)[nH]c3ccccc23)cc1,6.09%
24,Cc1nn(-c2ccccc2)c(C)c1/C=N/NC(=O)CSc1nnc(SCc2cccc3ccccc23)s1,6.33%
25,CCc1nn(CCCC(=O)NCc2ccco2)c(=O)c2cc3occc3n12,-14%
26,COc1ccc(CCC(=O)NCc2cn3ccsc3n2)cc1,13%
27,Cc1c(C(=O)NN2CCOCC2)oc2c1ccc1ccccc12,2.24%
28,Clc1cccc(N2CCN(Cc3nc(-c4ccccc4)no3)CC2)c1,-12%

row,Compound,"hERG current change (%, negative = inhibition) at 10uM"
1,CCC(C(=O)NCc1ccc(C)cc1)c1ccccc1 (stereo not shown),-1.35%
2,Cc1nnc2ccc(N3CCCCC3)nn12,6.15%
3,CCN(CC)CCCNC(=O)c1cc(Sc2nnc(C)s2)nc2ccccc12,-40.4%
4,Cc1ccc(S(=O)(=O)NCCNc2ccc([N+](=O)[O-])cc2)cc1,-22.8%
5,COc1cccc(OC)c1C(=O)NNS(=O)(=O)c1ccc2ccccc2c1,-5.2%
6,Cc1ccc(C(=O)NCCC(=O)Nc2ccccc2C)cc1,19.5%
7,Cc1ccc(C(=O)N/C(=C\c2ccc(-c3ccc(Br)cc3)o2)C(=O)NC2CCS(=O)(=O)C2)cc1 (stereo not shown),-5.68%
8,CCN(CC)C(=N)/C(C#N)=N/Nc1ccc(C)cc1,-56.6%
9,COc1cc2c(cc1OC)C(c1ccccc1Cl)N(C)CC2 (stereo not shown),1.73%
10,O=c1c(C(c2ccc(F)cc2)c2c(O)nc3n(c2=O)CCCS3)c(O)nc2n1CCCS2,9.97%
11,O=C(Nc1ccc2c(c1)OCO2)Nc1ccc(Br)cn1,3.01%
12,N=C(N)c1c(O)n(C2CCCCC2)c(=O)n(C2CCCCC2)c1=O,18.5%
13,Cl.OCCCCNCc1cc(Br)ccc1OCc1ccccc1,-61.8%
14,COc1cc2c(C(=O)N3CCN(c4cccc(Cl)c4)CC3)cn(CC(C)C)c(=O)c2cc1OC,-63.6%
15,CN(Cc1nc(-c2ccccc2)no1)C(=O)c1ccc2c(c1)OCO2,-20.5%
16,O=C(Nc1ccc(S(=O)(=O)N2CCN(c3ccccc3)CC2)cc1)c1cccs1,8.53%
17,CN1CCN(c2nc3c(c(=O)[nH]c(=O)n3C)n2CCCSc2nnnn2-c2ccccc2)CC1,-51.2%
18,Cl.c1cc(Nc2ncnc3sc4c(c23)CCC4)ccn1,19.3%
19,CNC(=O)c1ccsc1NC(=O)C1CCCN1S(=O)(=O)c1cccs1 (stereo not shown),7.6%
20,COc1cccc(-n2cnc3sc(C)c(C)c3c2=O)c1,-12%
21,Cc1ccc(/C=C2\SC(N3CCCCC3)=NC2=O)cc1,0.193%
22,O=C(c1ccc(CS(=O)Cc2cccc(Cl)c2)o1)N1CCN(C2CCCCC2)CC1 (stereo not shown),-16.5%
23,CCOc1ccc(Cn2c(C)nc([N+](=O)[O-])c2SCC(O)CCl)cc1[N+](=O)[O-] (stereo not shown),-68.2%
24,Cc1nn(C(C)C(=O)Nc2sc3c(c2C#N)CCCC3)c(C)c1[N+](=O)[O-] (stereo not shown),12.1%
25,Cc1cc(C)c2c(c1)c(C)cc1nnc(SCC(=O)c3cccs3)n12,-2.98%
26,COc1ccc(Cc2nc3ccccc3n2CC(=O)N/N=C/c2ccc(O)cc2)cc1OC,0.975%
27,CCOC(=O)N1CCN(C(=O)C2CC(=O)N(c3ccccc3)C2)CC1 (stereo not shown),5.31%
